The list is not random: actives were taken first. Their share in the collection is about 22%.
LmPK inh – qHTS Assay for Inhibitors of Leishmania Mexicana Pyruvate Kinase (LmPK); Q27686; purified LmPK, Kinase-Glo ATP luminescence, 1 h; Potency, µM (highest dose often 57.5 µM), for the others: at the top dose activity change, negative = inhibition, actives largely listed as inhibitors; 290,000 compounds, 0.37% hits; AID 1721, 2009; note: potency is the fitted concentration of half-maximal effect; % is set by controls: 0 for no effect and ±100 for the full control effect
Target sequence (Q27686 whole entry, looked up): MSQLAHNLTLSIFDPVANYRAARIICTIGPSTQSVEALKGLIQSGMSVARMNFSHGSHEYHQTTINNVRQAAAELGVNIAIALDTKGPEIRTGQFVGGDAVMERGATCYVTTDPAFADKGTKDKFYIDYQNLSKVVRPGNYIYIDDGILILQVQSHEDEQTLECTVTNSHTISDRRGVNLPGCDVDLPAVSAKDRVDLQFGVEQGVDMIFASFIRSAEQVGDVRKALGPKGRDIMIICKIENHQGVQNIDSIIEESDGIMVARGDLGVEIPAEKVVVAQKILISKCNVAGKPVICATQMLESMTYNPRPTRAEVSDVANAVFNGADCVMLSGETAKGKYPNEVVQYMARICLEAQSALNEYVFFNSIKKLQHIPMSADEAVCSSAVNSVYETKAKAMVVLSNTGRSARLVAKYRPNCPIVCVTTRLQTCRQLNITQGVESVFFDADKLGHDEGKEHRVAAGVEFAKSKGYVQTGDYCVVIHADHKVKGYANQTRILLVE
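qHTS format; LmPK 0.1 nM; substrates PEP 0.5 mM and ADP 0.1 mM. One-hour room-temperature incubation, then coupled luciferase luminescence; 0.5 nM enzyme wells mark activation.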
Pf growth 48h – Primary qHTS for delayed death inhibitors of the malarial parasite plastid, 48 hour incubation | P. falciparum luciferase growth in erythrocytes, 48 h | Potency, µM (series often up to 28.7 µM), inactives show at the highest dose activity change, negative = inhibition, actives largely listed as inhibitors | 310,000 compounds, 5.9% hits | AID 504832, 2011; note: potency is the fitted concentration of half-maximal effect; % is set by controls: 0 for no effect and ±100 for the full control effect
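Luciferase-expressing parasites in RBCs, 2% Hct / 0.1% parasitemia final; RPMI 1640 + 0.5% Albumax; 37 C, 5% CO2, one generation; luminescence read-out, lower signal = inhibition.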
Cycloheximide cs – Cycloheximide Counterscreen for Small Molecule Inhibitors of Shiga Toxin | cell reporter, cycloheximide protein synthesis inhibition counterscreen | max response, % | 300,000 compounds, 12% hits | AID 2314, 2010; in the data active = max response mostly above about 13%, no sharp cut-off; inactive = mostly below about 14%; note: read at 38.3 µM for the half of the compounds with a filed dose; 0% is about no effect
Pf growth 96h – Primary qHTS for delayed death inhibitors of the malarial parasite plastid, 96 hour incubation. P. falciparum luciferase reporter growth, 96 h. 320,000 compounds, 6.9% hits. Potency, µM (top dose mostly 28.7 µM), without a hit: at the top dose activity change, negative = inhibition, usual class: inhibitors. AID 504834, 2011; note: potency is the fitted concentration of half-maximal effect; % is set by controls: 0 for no effect and ±100 for the full control effect
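Compounds incubated with erythrocytes infected by luciferase-expressing P. falciparum (2% hematocrit, 0.05% parasitemia final) for 96 hours, 37 C in 5% CO2. Growth inhibition scored as decreased luciferase luminescence.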
Shiga toxin inh – A qHTS for Small Molecule Inhibitors of Shiga Toxin | Vero cells, Shiga toxin protein synthesis inhibition reporter | inhibition, % at 38.7 µM | 290,000 compounds, 9.2% hits | AID 2315, 2010; in the data active = inhibition mostly above about 28%, no sharp cut-off; inactive = mostly below about 43%; note: 0% is about no effect
* hit, by the source's call; ? = inconclusive; nt = not tested or not shown; + = active, no number; [ ] = remark or other dose. Unless noted, calls come from the whole dose curve; as a rule, active = well fitted inhibition curve with a large enough effect; inconclusive = small, poorly fitted or top-dose-only effect, or another doubt; inactive = no such curve, though single readings can be large or run the other way.

SMILES	LmPK inh	Pf growth 48h	Cycloheximide cs	Pf growth 96h	Shiga toxin inh
O=C(NCCc1ccccc1)c1c(F)cccc1F	1%	169%	39*	356%	99*
CC(/C=N/Nc1nc(C)cc(C)n1)=C\c1ccc(C(C)C)cc1	4%	10µM*	35*	?	59*
Cc1ccc(C(c2cc(Br)ccc2O)N2CCSCC2)cc1 (configuration not stated)	nt	9.3µM*	nt	15µM*	nt
c1ccc([C@H]2CN3C(=N2)Sc2ccccc23)cc1	nt	72%	nt	124%	nt
CCc1nnc(NC(=O)CSc2ncnc3c2cnn3-c2ccc(OC)cc2)s1	1%	57%	-1	0.0037µM*	-9
CN(c1ccccc1C(=O)Nc1cccc([N+](=O)[O-])c1)S(C)(=O)=O	1%	12%	-3	?	-4
C=CCn1c(SCC(=O)NCC2CCCO2)nc2scc(-c3ccc(OC)cc3)c2c1=O (configuration not stated)	7%	13%	-4	5.2µM*	-9
Cc1nn(-c2cccc(C(F)(F)F)c2)c(=O)c2ccccc12	9%	23%	16*	2%	nt
COc1ccc(OC)c(S(=O)(=O)N2CCCC(N3CCN(c4ccccc4)CC3)C2)c1 (configuration not stated)	2%	-5%	-7	?	-5
CCC(NC(=O)c1cc(COc2cc(C)c(Cl)c(C)c2)on1)c1ccncc1 (configuration not stated)	2%	8%	12	56%	11
CCc1ccc(NC(=O)c2noc3c2CCC3)cc1	14µM*	nt	25*	?	28
COc1cc(/C=C2/C(=N)N3C(=NC2=O)SN=C3S(C)(=O)=O)ccc1OS(=O)(=O)c1ccccc1	2%	-8%	8	?	45*
Cc1ccc(NC(=O)CSc2nnc(-c3cc(C)[nH]n3)n2N)c(C)c1	3%	?	7	?	22
COc1ccccc1NS(=O)(=O)c1cccc(C(=O)N/N=C/c2c(CO)cnc(C)c2O)c1	nt	12µM*	nt	?	nt
Cc1c(NS(=O)(=O)c2ccc(NCCN3CCOCC3)c([N+](=O)[O-])c2)c(=O)n(-c2ccccc2)n1C	0%	0%	4	-2%	20
CCCN1Cc2cccc(C(=O)NC(CC(=O)OCC)c3ccc(OCC)c(OC)c3)c2C1=O (configuration not stated)	1%	?	4	-21%	10
COc1cccc(C2/C(=C(/O)c3cnn(-c4ccccc4)c3C)C(=O)C(=O)N2CCN(C)C)c1 (configuration not stated)	-1%	15%	9	11%	14
Cc1ccc(NC(=O)c2cc(-c3ccc4c(c3)OCO4)on2)cc1C	-2%	24%	-1	-21%	-7
N#CC1(c2ccccc2)CCC(=NO)CC1 (configuration not stated)	0%	nt	4	1.9µM*	25
CC(C)Cc1nnc(NC(=O)C2=COCCO2)s1	nt	267%	nt	268%	nt
CC(C)NC(=S)N/N=C1\CCCCc2ccccc21	3%	?	-8	?	-11
COc1cc(/C=N/Nc2ccc(C(F)(F)F)cn2)ccc1O	3%	13%	31*	36%	127*
Oc1ccccc1-c1cc(-c2ccccc2)no1	-18%	-43%	47*	117%	+
Cc1ccc(Oc2c(C)nc(-c3ccccc3)[nH]c2=O)cc1	3%	1µM*	-2	1.7µM*	12
O=C(O)C1C2C=CC(O2)C1C(=O)Nc1ccc2c(c1)OCCO2 (configuration not stated)	-2%	140%	75*	134%	132*
SMILES	LmPK inh	Pf growth 48h	Cycloheximide cs	Pf growth 96h	Shiga toxin inh
Cc1ccc(C(=O)Oc2cc(-c3ccccc3)no2)cc1	0%	nt	4	?	31
O=C(Nc1cccc(Cl)c1)c1ccc2c(c1)OCCO2	-19%	255%	32*	4%	60*
O=C(C1CCCN1C(=O)c1cccs1)N1CCN(S(=O)(=O)c2ccc(F)cc2)CC1 (configuration not stated)	nt	?	nt	33%	nt
Cc1ccc(SCC(=O)Nc2cccc(-c3nnc(-c4ccco4)o3)c2)cc1	1%	-91%	21*	28%	56*
CCOC(=O)c1cc(-c2ccccc2)n[nH]1	0%	139%	19*	227%	47*
Nc1c(C=C2C=CC(=O)C=C2)c(=O)nc2snc(SCc3ccccc3)n12	2%	1%	33*	33%	47*
COc1ccc(CCNC(=O)CSc2cn(Cc3ccccc3)c3ccccc23)cc1OC	5%	?	-5	?	-11
COc1ccc(COc2ccccc2C(N)=O)cc1F	-3%	85%	33*	37%	66*
Cc1nc2ccc([N+](=O)[O-])cc2c(=O)n1Cc1ccccc1Br	-6%	13%	-4	?	-8
Cc1ccc2nc(C)cc(Nc3ccc4c(c3)OCCO4)c2c1	7%	nt	60*	-100%	38*
O=C(COC(=O)c1ccccc1F)NC1CC1	nt	-14%	nt	-13%	nt
Cc1ccccc1C(=O)NNC(=O)c1cc(N)cc([N+](=O)[O-])c1	-1%	21%	-2	31%	-1
Nc1nc(NCCOCCO)nc(NC2CCCCC2)c1[N+](=O)[O-]	1%	?	-3	12µM*	2
CN(C(=O)COC(=O)CSc1ccc(C(N)=O)cc1[N+](=O)[O-])C1CCCCC1	nt	5%	nt	21%	nt
CC(C)(C)SCCNC(=O)/C=C/c1cccc([N+](=O)[O-])c1	-1%	42%	26*	16%	66*
CC[n+]1c(/C=C(/C)SC)sc2ccccc21	-3%	1.7µM*	-2	?	6
CC(C)(C)c1ccc(-c2nnc(SCC(=O)c3ccc4c(c3)OCCO4)o2)cc1	0%	26%	9	21%	27
CN(CC(=O)Nc1ccc(F)c(F)c1F)C(=O)CCN1C(=O)C2CCCCC2C1=O (configuration not stated)	nt	-7%	nt	4%	nt
COc1ccc(N(CC(=O)Nc2ccc(F)c(Cl)c2)S(=O)(=O)c2c(C)noc2C)cc1	0%	?	-1	?	4

Assay outcomes from PubChem.
